Data from PubChem BioAssay AID1159580 (chemical genetic matrix, 2015).
Where “and” joins values, the source holds several entries; their conditions need not be identical. Equal entries are not always repeated. Hit rate of the full screen: of about 5,500 compounds, about 2,000 (36%) were called active. Not shown: some 18% with an inconclusive outcome. Rule as the data show it: active = normalized growth mostly below about 0.91 (no sharp cut-off); inconclusive = no clear call, values can overlap the other calls; inactive = mostly above about 0.92. The list shows a part of the results.

Assay: chemical genetic growth profiling, strain panel (AID 1159580);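 also: tested at 20 µM; growth read once vehicle control cultures reached saturation at 30 °C; 1 = growth at the plate median or of vehicle wells; lower values mean less growth of the strain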
Conditions: S. cerevisiae deletion strains, growth OD

Measured: normalized growth

Cc1occc(=O)c1O
inactive: locus YAL021C, strain ccr4, stronger effect = lower value 0.964 | locus YAL026C, strain drs2, stronger effect = lower value 0.972 | locus YAL030W, strain snc1, stronger effect = lower value 0.949 | locus YBL061C, strain skt5, stronger effect = lower value 0.969 | locus YBR009C, strain hhf1, stronger effect = lower value 0.984 | locus YBR021W, strain FUR4, stronger effect = lower value 1 | locus YBR023C, strain chs3, stronger effect = lower value 0.976 | locus YBR171W, strain sec66, stronger effect = lower value 0.975 | locus YBR229C, strain ROT2, stronger effect = lower value 1 | locus YBR231C, strain swc5, stronger effect = lower value 0.964 | locus YBR279W, strain paf1, stronger effect = lower value 0.944 | locus YCL011C, strain gbp2, stronger effect = lower value 0.956 | locus YCL016C, strain dcc1, stronger effect = lower value 0.978 | locus YCL029C, strain bik1, stronger effect = lower value 1.02 | locus YCL061C, strain MRC1, stronger effect = lower value 0.987 | locus YCL069W, strain vba3, stronger effect = lower value 0.978 | locus YCR088W, strain abp1, stronger effect = lower value 0.965 | locus YDL005C, strain med2, stronger effect = lower value 0.967 | locus YDL035C, strain GPR1, stronger effect = lower value 1.01 | locus YDL040C, strain nat1, stronger effect = lower value 0.971 | locus YDL074C, strain BRE1, stronger effect = lower value 1.01 | locus YDL101C, strain DUN1, stronger effect = lower value 1.01 | locus YDL185W, strain tfp1, stronger effect = lower value 1.01 | locus YDL192W, strain arf1, stronger effect = lower value 1.02 | locus YDR001C, strain nth1, stronger effect = lower value 0.953 | locus YDR069C, strain doa4, stronger effect = lower value 1 | locus YDR101C, strain arx1, stronger effect = lower value 0.991 | locus YDR137W, strain rgp1, stronger effect = lower value 0.945 | locus YDR159W, strain sac3, stronger effect = lower value 0.971 | locus YDR162C, strain NBP2, stronger effect = lower value 1.02 | locus YDR195W, strain ref2 0.953 | locus YDR297W, strain sur2, stronger effect = lower value 0.971 | locus YDR318W, strain mcm21, stronger effect = lower value 1.02 | locus YDR334W, strain swr1, stronger effect = lower value 0.929 | locus YDR335W, strain msn5, stronger effect = lower value 0.964 | locus YDR388W, stronger effect = lower value 1.01 | locus YDR392W, strain spt3, stronger effect = lower value 0.917 | locus YDR502C, strain sam2, stronger effect = lower value 0.999 | locus YEL003W, strain gim4, stronger effect = lower value 0.956 | locus YEL037C, strain rad23, stronger effect = lower value 0.961 | locus YEL061C, strain CIN8 (second series), stronger effect = lower value 0.953 | locus YEL061C, strain CIN8, stronger effect = lower value 1 | locus YER015W, strain faa2, stronger effect = lower value 0.964 | locus YER016W, strain bim1, stronger effect = lower value 0.958 | locus YER110C, stronger effect = lower value 1.01 | locus YER111C, strain swi4, stronger effect = lower value 0.966 | locus YER155C, strain BEM2 (second series), stronger effect = lower value 0.97 | locus YER155C, strain BEM2, stronger effect = lower value 0.993 | locus YER167W, strain BCK2, stronger effect = lower value 0.995 | locus YFR010W, strain ubp6, stronger effect = lower value 0.96 | locus YGL078C, strain dbp3, stronger effect = lower value 1.03 | locus YGL086W, strain mad1, stronger effect = lower value 0.982 | locus YGL167C, strain pmr1, stronger effect = lower value 0.961 | locus YGL173C, strain kem1, stronger effect = lower value 0.957 | locus YGL227W, strain vid30, stronger effect = lower value 0.966 | locus YGL240W, strain doc1, stronger effect = lower value 0.971 | locus YGL248W, strain PDE1, stronger effect = lower value 1.01 | locus YGL253W, strain hxk2, stronger effect = lower value 0.974 | locus YGR135W, strain pre9, stronger effect = lower value 1.03 | locus YGR252W, strain gcn5, stronger effect = lower value 1.08 | locus YHR013C, strain ard1, stronger effect = lower value 0.947 | locus YHR027C, strain rpn1, stronger effect = lower value 0.979 | locus YHR030C, strain SLT2, stronger effect = lower value 1.01 and 1.04 | locus YHR079C, strain IRE1 (second series), stronger effect = lower value 1.01 | locus YHR079C, strain IRE1, stronger effect = lower value 1.03 | locus YHR094C, strain hxt1, stronger effect = lower value 1.01 | locus YHR129C, strain ARP1, stronger effect = lower value 1.01 | locus YHR142W, strain chs7, stronger effect = lower value 0.919 | locus YHR200W, strain rpn10, stronger effect = lower value 1.01 | locus YIL066C, strain RNR3, stronger effect = lower value 1.01 | locus YIL073C, strain SPO22, stronger effect = lower value 1.06 | locus YIL125W, strain kgd1, stronger effect = lower value 1.02 | locus YIR030C, strain dcg1, stronger effect = lower value 1 | locus YJL092W, strain hpr5, stronger effect = lower value 0.976 | locus YJL095W, strain BCK1 (second series), stronger effect = lower value 0.962 | locus YJL095W, strain BCK1, stronger effect = lower value 1.01 and 1.02 | locus YJL115W, strain asf1, stronger effect = lower value 0.95 | locus YJL129C, strain trk1, stronger effect = lower value 0.95 | locus YJL134W, strain LCB3, stronger effect = lower value 1.01 | locus YJL154C, strain vps35, stronger effect = lower value 0.953 | locus YJL164C, strain tpk1, stronger effect = lower value 0.969 | locus YJL166W, strain qcr8, stronger effect = lower value 0.953 | locus YJL168C, strain set2, stronger effect = lower value 0.999 | locus YJL187C, strain SWE1 (second series), stronger effect = lower value 1.01 | locus YJL187C, strain SWE1, stronger effect = lower value 0.977 | locus YJR043C, strain POL32, stronger effect = lower value 1.01 | locus YJR066W, strain TOR1, stronger effect = lower value 0.991
